We go through 37 targets from the supplement of paper PMC10849652.

The full data set covers some 7,900 targets. This sample favours those with a hit. About 0.6% of all pairs of compound and target were hits. Values without a mark were called inactive.

UniProt Q15172, sequence (Q15172 whole entry, looked up): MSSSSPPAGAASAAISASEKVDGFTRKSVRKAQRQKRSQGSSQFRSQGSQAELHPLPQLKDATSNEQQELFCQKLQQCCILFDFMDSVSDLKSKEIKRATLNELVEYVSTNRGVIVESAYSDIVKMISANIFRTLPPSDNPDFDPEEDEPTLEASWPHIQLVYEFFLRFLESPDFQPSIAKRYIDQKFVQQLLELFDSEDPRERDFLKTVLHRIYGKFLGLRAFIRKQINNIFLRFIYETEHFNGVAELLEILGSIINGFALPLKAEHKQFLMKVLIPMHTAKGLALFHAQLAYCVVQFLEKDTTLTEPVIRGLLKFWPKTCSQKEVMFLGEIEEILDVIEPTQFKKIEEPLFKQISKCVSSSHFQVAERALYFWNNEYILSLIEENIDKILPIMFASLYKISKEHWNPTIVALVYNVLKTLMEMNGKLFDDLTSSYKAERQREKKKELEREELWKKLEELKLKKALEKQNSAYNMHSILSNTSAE
UniProt P28065, sequence (P28065 whole entry, looked up): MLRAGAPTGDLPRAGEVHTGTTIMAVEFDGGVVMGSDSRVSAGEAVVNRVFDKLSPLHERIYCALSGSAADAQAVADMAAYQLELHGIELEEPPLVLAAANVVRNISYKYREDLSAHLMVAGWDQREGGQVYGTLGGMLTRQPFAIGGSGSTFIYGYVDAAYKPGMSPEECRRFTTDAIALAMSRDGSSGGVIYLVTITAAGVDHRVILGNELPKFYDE
UniProt Q86TB9, sequence (Q86TB9 whole entry, looked up): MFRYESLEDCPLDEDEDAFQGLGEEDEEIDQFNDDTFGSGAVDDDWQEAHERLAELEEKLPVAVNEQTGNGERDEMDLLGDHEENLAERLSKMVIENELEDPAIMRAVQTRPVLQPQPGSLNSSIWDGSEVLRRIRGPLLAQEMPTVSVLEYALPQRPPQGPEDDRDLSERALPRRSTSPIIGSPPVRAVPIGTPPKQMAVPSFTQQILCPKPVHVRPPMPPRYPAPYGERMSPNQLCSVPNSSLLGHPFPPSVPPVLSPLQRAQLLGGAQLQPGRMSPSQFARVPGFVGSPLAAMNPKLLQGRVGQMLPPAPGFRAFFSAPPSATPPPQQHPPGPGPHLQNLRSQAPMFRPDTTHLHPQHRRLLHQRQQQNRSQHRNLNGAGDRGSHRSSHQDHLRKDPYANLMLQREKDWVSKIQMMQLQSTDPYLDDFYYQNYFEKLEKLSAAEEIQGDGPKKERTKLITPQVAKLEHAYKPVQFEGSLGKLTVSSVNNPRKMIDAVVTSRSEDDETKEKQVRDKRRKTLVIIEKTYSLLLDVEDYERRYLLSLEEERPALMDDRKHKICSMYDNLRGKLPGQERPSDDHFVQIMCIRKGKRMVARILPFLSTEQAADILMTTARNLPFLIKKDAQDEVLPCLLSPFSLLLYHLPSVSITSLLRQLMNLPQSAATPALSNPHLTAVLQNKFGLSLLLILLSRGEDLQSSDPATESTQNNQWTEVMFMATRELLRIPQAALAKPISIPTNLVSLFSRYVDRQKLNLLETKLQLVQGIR
UniProt Q15173, sequence (Q15173 whole entry, looked up): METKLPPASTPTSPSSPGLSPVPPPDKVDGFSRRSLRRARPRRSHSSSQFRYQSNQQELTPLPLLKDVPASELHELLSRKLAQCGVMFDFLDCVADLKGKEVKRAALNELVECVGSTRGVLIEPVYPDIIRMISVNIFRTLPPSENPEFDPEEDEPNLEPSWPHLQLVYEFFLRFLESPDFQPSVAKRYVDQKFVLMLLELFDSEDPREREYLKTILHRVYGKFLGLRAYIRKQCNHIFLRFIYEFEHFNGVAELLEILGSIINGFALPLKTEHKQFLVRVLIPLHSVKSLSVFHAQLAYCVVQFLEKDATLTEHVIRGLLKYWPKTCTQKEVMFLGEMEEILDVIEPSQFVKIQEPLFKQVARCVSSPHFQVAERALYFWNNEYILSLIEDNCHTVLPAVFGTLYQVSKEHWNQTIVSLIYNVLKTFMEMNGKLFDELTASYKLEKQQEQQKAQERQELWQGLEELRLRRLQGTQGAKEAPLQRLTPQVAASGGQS
UniProt O15530, sequence (O15530 whole entry, looked up): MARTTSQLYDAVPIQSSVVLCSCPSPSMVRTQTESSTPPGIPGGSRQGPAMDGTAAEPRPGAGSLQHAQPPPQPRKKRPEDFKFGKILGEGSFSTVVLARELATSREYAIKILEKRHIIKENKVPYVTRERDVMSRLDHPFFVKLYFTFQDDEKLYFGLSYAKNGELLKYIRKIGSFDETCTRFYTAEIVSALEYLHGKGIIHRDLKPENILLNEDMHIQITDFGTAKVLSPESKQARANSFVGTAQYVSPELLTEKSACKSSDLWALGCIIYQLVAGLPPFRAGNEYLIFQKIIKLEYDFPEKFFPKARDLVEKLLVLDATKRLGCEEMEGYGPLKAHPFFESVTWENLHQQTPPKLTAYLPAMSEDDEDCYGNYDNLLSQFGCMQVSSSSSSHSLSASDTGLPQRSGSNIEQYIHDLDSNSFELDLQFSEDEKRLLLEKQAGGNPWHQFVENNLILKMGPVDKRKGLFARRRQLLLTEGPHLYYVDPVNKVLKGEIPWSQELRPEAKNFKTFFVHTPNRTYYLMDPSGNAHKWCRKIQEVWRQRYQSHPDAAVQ
UniProt Q9Y5Y5, sequence (Q9Y5Y5 whole entry, looked up): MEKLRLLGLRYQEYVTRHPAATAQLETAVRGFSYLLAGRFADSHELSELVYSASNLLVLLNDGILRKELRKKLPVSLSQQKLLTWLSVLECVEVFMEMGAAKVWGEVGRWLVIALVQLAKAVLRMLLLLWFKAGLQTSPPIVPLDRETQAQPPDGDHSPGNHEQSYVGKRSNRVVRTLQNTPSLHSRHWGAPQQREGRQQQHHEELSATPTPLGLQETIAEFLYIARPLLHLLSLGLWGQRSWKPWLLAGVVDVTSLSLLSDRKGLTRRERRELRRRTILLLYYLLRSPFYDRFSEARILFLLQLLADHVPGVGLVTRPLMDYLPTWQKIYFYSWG
UniProt P54619, sequence (P54619 whole entry, looked up): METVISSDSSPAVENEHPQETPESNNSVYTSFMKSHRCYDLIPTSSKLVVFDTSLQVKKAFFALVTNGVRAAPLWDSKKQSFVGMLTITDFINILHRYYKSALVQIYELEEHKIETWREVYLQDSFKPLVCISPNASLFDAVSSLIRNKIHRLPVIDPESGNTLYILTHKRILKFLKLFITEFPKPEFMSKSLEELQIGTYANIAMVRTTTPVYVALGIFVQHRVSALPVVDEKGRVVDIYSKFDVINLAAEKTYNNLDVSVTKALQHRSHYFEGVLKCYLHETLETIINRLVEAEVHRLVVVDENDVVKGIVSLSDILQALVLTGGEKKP
UniProt O60678, sequence (O60678 whole entry, looked up): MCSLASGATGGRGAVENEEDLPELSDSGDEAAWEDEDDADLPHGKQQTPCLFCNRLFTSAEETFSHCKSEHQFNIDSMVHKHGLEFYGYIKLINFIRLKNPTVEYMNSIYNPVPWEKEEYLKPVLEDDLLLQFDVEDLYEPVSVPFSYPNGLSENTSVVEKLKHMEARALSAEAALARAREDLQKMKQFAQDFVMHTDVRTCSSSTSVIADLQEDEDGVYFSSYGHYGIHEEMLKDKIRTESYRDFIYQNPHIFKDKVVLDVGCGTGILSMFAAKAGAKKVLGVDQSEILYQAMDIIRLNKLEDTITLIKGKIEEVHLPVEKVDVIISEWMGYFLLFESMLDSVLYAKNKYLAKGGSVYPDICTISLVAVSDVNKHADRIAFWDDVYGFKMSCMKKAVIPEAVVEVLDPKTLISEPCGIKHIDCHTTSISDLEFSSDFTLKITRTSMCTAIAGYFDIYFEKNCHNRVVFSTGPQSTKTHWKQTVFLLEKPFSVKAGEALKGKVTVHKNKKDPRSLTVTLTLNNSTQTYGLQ
UniProt Q12974, sequence (Q12974 whole entry, looked up): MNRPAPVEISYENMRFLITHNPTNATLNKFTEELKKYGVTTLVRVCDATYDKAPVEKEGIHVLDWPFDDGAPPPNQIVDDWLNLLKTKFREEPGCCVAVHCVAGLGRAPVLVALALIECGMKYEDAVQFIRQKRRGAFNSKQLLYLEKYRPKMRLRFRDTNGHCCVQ
UniProt Q8N165, sequence (Q8N165 whole entry, looked up): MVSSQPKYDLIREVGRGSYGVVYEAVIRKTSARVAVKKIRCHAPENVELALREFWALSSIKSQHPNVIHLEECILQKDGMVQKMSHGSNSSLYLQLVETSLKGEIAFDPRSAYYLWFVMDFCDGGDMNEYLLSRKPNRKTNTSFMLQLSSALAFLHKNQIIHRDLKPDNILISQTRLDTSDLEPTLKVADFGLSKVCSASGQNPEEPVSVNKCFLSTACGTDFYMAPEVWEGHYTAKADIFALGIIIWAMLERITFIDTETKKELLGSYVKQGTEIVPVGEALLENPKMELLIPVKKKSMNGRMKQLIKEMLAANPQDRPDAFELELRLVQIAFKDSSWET
UniProt P41247, sequence (P41247 whole entry, looked up): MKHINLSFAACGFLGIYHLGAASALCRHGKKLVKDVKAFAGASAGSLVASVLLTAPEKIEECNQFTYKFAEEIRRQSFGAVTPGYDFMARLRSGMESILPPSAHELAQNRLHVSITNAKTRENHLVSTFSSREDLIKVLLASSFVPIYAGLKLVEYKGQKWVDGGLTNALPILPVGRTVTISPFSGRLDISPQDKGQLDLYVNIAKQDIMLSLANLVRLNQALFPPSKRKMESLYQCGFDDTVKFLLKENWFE
UniProt Q9NR22, sequence (Q9NR22 whole entry, looked up): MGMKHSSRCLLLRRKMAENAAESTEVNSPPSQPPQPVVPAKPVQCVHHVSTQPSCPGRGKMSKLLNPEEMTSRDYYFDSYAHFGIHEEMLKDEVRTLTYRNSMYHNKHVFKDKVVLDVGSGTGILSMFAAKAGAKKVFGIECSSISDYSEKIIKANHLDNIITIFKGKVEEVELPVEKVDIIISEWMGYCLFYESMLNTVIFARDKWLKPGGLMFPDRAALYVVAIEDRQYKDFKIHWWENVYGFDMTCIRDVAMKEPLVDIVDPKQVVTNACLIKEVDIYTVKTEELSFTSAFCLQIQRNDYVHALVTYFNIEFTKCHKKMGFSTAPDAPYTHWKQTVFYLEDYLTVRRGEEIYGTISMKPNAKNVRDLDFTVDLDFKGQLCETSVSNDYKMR

Compound in the first assay: CNC(=O)C1=CC=CC=C1NC2=NC(=NC=C2Cl)NC3=C(C=C(C=C3)N4CCOCC4)OC
Description: log2 fold change, soluble protein after heating vs DMSO (PISA); higher = thermal stabilisation; K562 cells, 10 uM, 30 min; active = over 0.2 and 3.5 SD of the protein, either way, in both replicates (recomputed). In short, it runs like this:
(§1)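 Soluble protein was defined as the supernatant after 21,000xg for 90 min. It came from K562 cells at 2×10^6 cells/mL given 10 μM compound for 30 min, heated in aliquots for 3 min across 48°C-58°C, pooled, and extracted in PBS with 0.5% NP-40 at 4°C, and was quantified by TMTpro 16plex LC-MS/MS with equalised channel sums. Thermal stability against control samples, from duplicates, is reported as log2 fold change.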
Consider PDIK1L (UniProt Q8N165), for which the log2 fold change is 0.192.

Consider POLR2C (UniProt P19387), for which the log2 fold change was -0.043.

Regarding POLB (UniProt P06746), the log2 fold change is 0.062.

Regarding PPP2R5A (UniProt Q15172), the log2 fold change was 0.01.

For POMK (UniProt Q9H5K3), the log2 fold change is 0.022.

With PRKAG1 isoform 3 (UniProt P54619), the log2 fold change was -0.184.

As to PSMB9 (UniProt P28065), the log2 fold change is 0.062.

With PTGFRN (UniProt Q9P2B2), the log2 fold change was -0.092.

As to PIGH (UniProt Q14442), the log2 fold change was 0.012.

For the target PTP4A2 (UniProt Q12974), the log2 fold change is -0.1.

As to PNN (UniProt Q9H307), the log2 fold change is -0.067.

PPP2R5B (UniProt Q15173): the log2 fold change is -0.064.

Regarding PLIN2 (UniProt Q99541), the log2 fold change was 0.026.

As for PNPLA4 (UniProt P41247), the log2 fold change is 0.058.

As for POGZ (UniProt Q7Z3K3), the log2 fold change was 0.056.

In the case of PRMT3 (UniProt O60678), the log2 fold change is 0.058.

On to PEX16 isoform 2 (UniProt Q9Y5Y5), for which the log2 fold change is -0.053.

Regarding PIK3CD (UniProt O00329), the log2 fold change was 0.08.

PTEN isoform 2 (UniProt P60484): the log2 fold change was -0.247.

For the target PPP1R12C (UniProt Q9BZL4), the log2 fold change was 0.113.

Turning to POLR2M (UniProt Q6EEV4), the log2 fold change was 0.097.

PSMB4 (UniProt P28070): the log2 fold change was -0.031.

Consider PDPK1 (UniProt O15530), for which the log2 fold change was -0.064.

Take PHKA1 (UniProt P46020): the log2 fold change is 0.101.

Take POLR2E (UniProt P19388): the log2 fold change was -0.076.

For the target PRMT8 (UniProt Q9NR22), the log2 fold change was -0.009.

As to PRKAR2A (UniProt P13861), the log2 fold change was 0.027.

With PHC3 isoform 7 (UniProt Q8NDX5), the log2 fold change is -0.007.

For the target PATL1 (UniProt Q86TB9), the log2 fold change is -0.135.

Regarding PARP1 (UniProt P09874), the log2 fold change was 0.094.

In the case of PHLDB1 isoform 2 (UniProt Q86UU1), the log2 fold change was -0.164.

Take QRICH1 (UniProt Q2TAL8): the log2 fold change is -0.036.

Take PEA15 isoform 2 (UniProt Q15121): the log2 fold change was -0.147.

Compound in another assay: CNC(=O)c1ccc(Nc2ncc(C(F)(F)F)c(NCc3nccnc3N(C)S(C)(=O)=O)n2)cc1 [defactinib]
The description is as above. In short, it runs like this: as §1
With PKM isoform 2 (UniProt P14618), the log2 fold change was -0.045.

Turning to PDIK1L (UniProt Q8N165), the log2 fold change was 0.014.

For the target POLR2C (UniProt P19387), the log2 fold change is 0.133.

With PSD3 (UniProt Q9NYI0), the log2 fold change was -0.004.

For PPP2R5A (UniProt Q15172), the log2 fold change was -0.037.

Take POMK (UniProt Q9H5K3): the log2 fold change was 0.024.

With PRKAG1 isoform 3 (UniProt P54619), the log2 fold change is -0.081.

In the case of PSMB9 (UniProt P28065), the log2 fold change is -0.008.

Consider PTGFRN (UniProt Q9P2B2), for which the log2 fold change is -0.049.

As to PGK2 (UniProt P07205), the log2 fold change is 0.037.

PIGH (UniProt Q14442): the log2 fold change is 0.005.

For the target PTP4A2 (UniProt Q12974), the log2 fold change was -0.213.

Take PPP2R5B (UniProt Q15173): the log2 fold change is 0.051.

PLIN2 (UniProt Q99541): the log2 fold change was -0.006.

On to PCNX1 (UniProt Q96RV3), for which the log2 fold change is 0.027.

In the case of PNPLA4 (UniProt P41247), the log2 fold change is -0.047.

As for POGZ (UniProt Q7Z3K3), the log2 fold change was -0.162.

As to PRMT3 (UniProt O60678), the log2 fold change was -0.005.

In the case of PEX16 isoform 2 (UniProt Q9Y5Y5), the log2 fold change is -0.106.

For the target PIK3CD (UniProt O00329), the log2 fold change is -0.218.

Turning to PPP1R12C (UniProt Q9BZL4), the log2 fold change was -0.205.

In the case of POLR2M (UniProt Q6EEV4), the log2 fold change was -0.081.

With PSMB4 (UniProt P28070), the log2 fold change was 0.038.

In the case of PDPK1 (UniProt O15530), the log2 fold change was -0.025.

With POLR2E (UniProt P19388), the log2 fold change was 0.216.

As for PRMT8 (UniProt Q9NR22), the log2 fold change is -0.039.

As to PRKAR2A (UniProt P13861), the log2 fold change is -0.02.

Take PATL1 (UniProt Q86TB9): the log2 fold change was -0.078.

With PARP1 (UniProt P09874), the log2 fold change was -0.089.

As to PHLDB1 isoform 2 (UniProt Q86UU1), the log2 fold change is -0.035.

As to QRICH1 (UniProt Q2TAL8), the log2 fold change is -0.271.

On to PEA15 isoform 2 (UniProt Q15121), for which the log2 fold change was -0.026.

Compound in another assay: CNCc1ccc(-c2[nH]c3cc(F)cc4c3c2CCNC4=O)cc1 [rucaparib]
Described as above. In outline:
as §1
For the target PKM isoform 2 (UniProt P14618), the log2 fold change was 0.125.

In the case of PDIK1L (UniProt Q8N165), the log2 fold change is 0.111.

On to POLR2C (UniProt P19387), for which the log2 fold change was 0.059.

Consider PSD3 (UniProt Q9NYI0), for which the log2 fold change is -0.03.

Regarding POLB (UniProt P06746), the log2 fold change is 0.095.

PPP2R5A (UniProt Q15172): the log2 fold change was 0.053.

POMK (UniProt Q9H5K3): the log2 fold change was 0.168.

In the case of PRKAG1 isoform 3 (UniProt P54619), the log2 fold change is -0.005.

For the target PSMB9 (UniProt P28065), the log2 fold change is 0.296.

Consider PTGFRN (UniProt Q9P2B2), for which the log2 fold change was -0.024.

As for PGK2 (UniProt P07205), the log2 fold change is -0.248.

In the case of PIGH (UniProt Q14442), the log2 fold change was 0.037.

Consider PTP4A2 (UniProt Q12974), for which the log2 fold change is -0.143.

Consider PNN (UniProt Q9H307), for which the log2 fold change was 0.303.

As for PPP2R5B (UniProt Q15173), the log2 fold change was -0.015.

For the target PLIN2 (UniProt Q99541), the log2 fold change was -0.012.

As for PCNX1 (UniProt Q96RV3), the log2 fold change was -0.123.

For PNPLA4 (UniProt P41247), the log2 fold change was 0.

As for POGZ (UniProt Q7Z3K3), the log2 fold change was 0.196.

In the case of PRMT3 (UniProt O60678), the log2 fold change is 0.035.

As for PEX16 isoform 2 (UniProt Q9Y5Y5), the log2 fold change is 0.042.

On to PIK3CD (UniProt O00329), for which the log2 fold change is 0.182.

With PTEN isoform 2 (UniProt P60484), the log2 fold change is -0.108.

As for PPP1R12C (UniProt Q9BZL4), the log2 fold change was 0.184.

With POLR2M (UniProt Q6EEV4), the log2 fold change was -0.145.

Take PSMB4 (UniProt P28070): the log2 fold change is 0.019.

Consider PDPK1 (UniProt O15530), for which the log2 fold change was -0.056.

For PHKA1 (UniProt P46020), the log2 fold change is -0.283.

As to POLR2E (UniProt P19388), the log2 fold change is 0.153.

Turning to PRMT8 (UniProt Q9NR22), the log2 fold change was -0.059.

Consider PRKAR2A (UniProt P13861), for which the log2 fold change was -0.015.

In the case of PHC3 isoform 7 (UniProt Q8NDX5), the log2 fold change was -0.276.

For PATL1 (UniProt Q86TB9), the log2 fold change was 0.131.

As for PARP1 (UniProt P09874), the log2 fold change was 1.05 (active).

Turning to PHLDB1 isoform 2 (UniProt Q86UU1), the log2 fold change is 0.011.

As to QRICH1 (UniProt Q2TAL8), the log2 fold change was -0.008.

On to PEA15 isoform 2 (UniProt Q15121), for which the log2 fold change was -0.037.
